Data as given in PubChem BioAssay (NCI).
The panel holds about 79,000 compounds, 15% with a hit somewhere; the sample as a whole holds those more often. Activity calls are given as the source filed them. Cut-off read from the data, not from the text of the source: active = growth inhibition above about 70%; inactive = the rest.

What was measured:
[1] = NCI Yeast Anticancer Drug Screen. Data for the rad14 strain (AID 159);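 note: 0% = growth of vehicle-treated control cultures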; details: S. cerevisiae rad14 strain growth inhibition, hits give high values
Summary of the method: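 Test compounds were applied to a repair-deficient yeast strain. Its growth was then compared with that of cultures given vehicle alone, and inhibition was expressed relative to those controls.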

[2] = NCI Yeast Anticancer Drug Screen. Data for the sgs1 mgt1 strain (AID 161);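 note: 0% = growth of cultures given vehicle only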; details: S. cerevisiae sgs1 mgt1 strain, hits give high values
Summary of the method: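 Percent growth inhibition was derived by comparing compound-exposed mutant yeast with vehicle-exposed cultures. The strain carries alterations in DNA damage repair.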

[3] = NCI Yeast Anticancer Drug Screen. Data for the CLN2oe strain (AID 163);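 note: 0% = growth of vehicle-only control cultures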; details: S. cerevisiae CLN2oe strain, hits give high values
Summary of the method: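 Whole-cell yeast growth assay. A strain engineered for altered cell-cycle control received compound, and inhibition relative to vehicle-treated cultures was recorded.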

[4] = NCI Yeast Anticancer Drug Screen. Data for the cln2 rad14 strain (AID 165);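 note: 0% = growth equal to vehicle treated cultures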; details: S. cerevisiae cln2 rad14 strain, hits give high values
Summary of the method: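 Yeast strain cln2 rad14, bearing defects in cell cycle control and DNA repair, serves as the test system; values reflect growth inhibition compared with vehicle.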

[5] = NCI Yeast Anticancer Drug Screen. Data for the bub3 strain (AID 167); details: S. cerevisiae bub3 mutant strain, hits give high values
Summary of the method: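 Yeast carrying a defined mutation is treated with each compound, and growth is compared with that of vehicle-exposed cells to give inhibition.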

[6] = NCI Yeast Anticancer Drug Screen. Data for the wt2 strain (AID 169);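 note: 0% = growth of vehicle-treated yeast cultures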; details: S. cerevisiae wt2 strain growth inhibition, hits give high values
Summary of the method: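 Treated yeast vs. vehicle-treated yeast: growth inhibition determined.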

[7] = NCI Yeast Anticancer Drug Screen. Data for the mlh1 strain (AID 171);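 note: 0% = growth of vehicle-treated control cultures of the same strain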; details: S. cerevisiae mlh1 strain growth inhibition, hits give high values
Summary of the method: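 A yeast strain with a defined genetic lesion serves as the test organism. Cultures receive compound or vehicle, and growth is measured.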

[8] = NCI Yeast Anticancer Drug Screen. Data for the sgs1 strain (AID 173);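 note: 0% = growth of vehicle-only control cultures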; details: S. cerevisiae sgs1 mutant, hits give high values
Summary of the method: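 A genetically defined yeast mutant is incubated with the test compound, and its growth is compared to that of the same strain given vehicle.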

[9] = NCI Yeast Anticancer Drug Screen. Data for the mlh1 rad18 strain (AID 175); details: S. cerevisiae mlh1 rad18 strain growth inhibition, hits give high values
Summary of the method: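 Steps: expose repair-defective yeast to compound; measure growth; express inhibition against vehicle-treated controls.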

[10] = NCI Yeast Anticancer Drug Screen. Data for the rad18 strain (AID 177); details: S. cerevisiae rad18 mutant growth inhibition, hits give high values
Summary of the method: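 Measured value is growth inhibition of a yeast strain bearing a DNA repair alteration, referenced to vehicle-treated cells.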

[11] = NCI Yeast Anticancer Drug Screen. Data for the wt1 strain (AID 149);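 note: 0% = growth of vehicle-treated wt1 cultures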; details: S. cerevisiae wt1 strain (SPY 50644) growth inhibition, hits give high values
Summary of the method: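 wt1 yeast, compound-treated; % growth inhibition vs vehicle control.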

[12] = NCI Yeast Anticancer Drug Screen. Data for the mgt1 strain (AID 153); details: S. cerevisiae mgt1 mutant growth inhibition, hits give high values
Summary of the method: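 Measured: inhibition of mgt1 yeast growth by compound, normalized to vehicle-treated cultures.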

[13] = NCI Yeast Anticancer Drug Screen. Data for the rad50 strain (AID 155);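 note: 0% = growth of vehicle-only cultures of the same strain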; details: S. cerevisiae rad50 strain growth inhibition, hits give high values
Summary of the method: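 Genetically altered yeast (DNA repair pathway); compound treatment; growth inhibition vs vehicle ctrl.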

[14] = NCI Yeast Anticancer Drug Screen. Data for the mec2-1 strain (AID 157); details: S. cerevisiae mec2-1 strain, hits give high values
Summary of the method: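 Using mec2-1 yeast: add compound, measure growth, express inhibition versus vehicle-treated cultures.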

[15] = at 5.0 µM (retest, dose inferred, filed as 0.5)
[16] = at 50.0 µM (retest, dose inferred, filed as 5.0)

Measured: growth inhibition

O=c1[nH]c(=O)n(CCCO)cc1F
inactive: [1]; at 100.0 µM -30% | [2]; [15] 58% | [2]; at 50.0 µM -33.4% | [3]; at 1.2 µM 3% | [3]; at 3.7 µM 8% | [3]; at 11.0 µM 9% | [3]; at 33.0 µM 3% | [3]; at 100.0 µM 7% | [4]; [15] 13% | [4]; [16] 26% | [4]; at 50.0 µM -8.55% | [5]; at 1.2 µM -14% | [5]; at 3.7 µM -22% | [5]; [15] 20% | [5]; at 11.0 µM -22% | [5]; at 33.0 µM -37% | [5]; [16] 15% | [5]; at 50.0 µM -26.6% | [5]; at 100.0 µM -21% | [6]; at 1.2 µM 3% | [6]; at 3.7 µM -6% | [6]; at 11.0 µM -14% | [6]; at 33.0 µM -22% | [6]; at 100.0 µM -18% | [7]; at 1.2 µM -30% | [7]; at 3.7 µM -15% | [7]; at 11.0 µM -19% | [7]; at 33.0 µM -15% | [7]; at 100.0 µM -19% | [8]; at 1.2 µM -27% | [8]; at 3.7 µM -16% | [8]; at 11.0 µM -24% | [8]; at 33.0 µM -3% | [8]; at 100.0 µM -11% | [9]; [15] 47% | [9]; [16] 45% | [9]; at 50.0 µM -41.3% | [10]; at 1.2 µM -18% | [10]; at 3.7 µM -6% | [10]; at 11.0 µM -4% | [10]; at 33.0 µM 13% | [10]; at 100.0 µM 42%
active: [2]; [16] 76%

CCOc1ccc2ccc3cccnc3c2n1
active: [13]; at 100.0 µM 74% | [2]; at 50.0 µM 70.6% | [5]; at 100.0 µM 70% | [10]; at 100.0 µM 72%
inactive: [11]; at 1.2 µM -5% | [11]; at 3.7 µM -2% | [11]; at 11.0 µM 2% | [11]; at 33.0 µM 18% | [11]; at 100.0 µM 48% | [12]; at 1.2 µM -4% | [12]; at 3.7 µM 8% | [12]; at 11.0 µM -10% | [12]; at 33.0 µM 34% | [12]; at 100.0 µM 68% | [13]; at 1.2 µM -5% | [13]; at 3.7 µM 12% | [13]; [15] -1% | [13]; at 11.0 µM 26% | [13]; at 33.0 µM 59% | [13]; [16] 40% | [13]; at 50.0 µM 69% | [14]; at 1.2 µM -4% | [14]; at 3.7 µM -5% | [14]; [15] -3% | [14]; at 11.0 µM 8% | [14]; at 33.0 µM 13% | [14]; [16] 28% | [14]; at 50.0 µM 47.2% | [14]; at 100.0 µM 35% | [1]; at 1.2 µM -4% | [1]; at 3.7 µM 4% | [1]; at 11.0 µM -1% | [1]; at 33.0 µM 7% | [1]; at 100.0 µM 68% | [2]; [15] -8% | [2]; [16] 66% | [3]; at 1.2 µM -18% | [3]; at 3.7 µM -7% | [3]; at 11.0 µM -14% | [3]; at 33.0 µM 4% | [3]; at 100.0 µM 22% | [4]; [15] -33% | [4]; [16] -17% | [4]; at 50.0 µM -3.9% | [5]; at 1.2 µM -4% | [5]; at 3.7 µM -3% | [5]; [15] -9% | [5]; at 11.0 µM 1% | [5]; at 33.0 µM 36% | [5]; [16] 52% | [5]; at 50.0 µM 59% | [6]; at 1.2 µM 0% | [6]; at 3.7 µM 2% | [6]; at 11.0 µM 8% | [6]; at 33.0 µM 37% | [6]; at 100.0 µM 66% | [7]; at 1.2 µM -3% | [7]; at 3.7 µM -1% | [7]; at 11.0 µM 17% | [7]; at 33.0 µM 54% | [7]; at 100.0 µM 63% | [8]; at 1.2 µM -3% | [8]; at 3.7 µM 1% | [8]; at 11.0 µM 9% | [8]; at 33.0 µM 40% | [8]; at 100.0 µM 63% | [9]; [15] 2% | [9]; [16] 40% | [9]; at 50.0 µM 35% | [10]; at 1.2 µM -3% | [10]; at 3.7 µM 8% | [10]; at 11.0 µM 23% | [10]; at 33.0 µM 60%
